# Laboratory results taken from article PMC7862700, “An all-to-all approach to the identification of sequence-specific readers for epigenetic DNA modifications on cytosine”.
# What was measured:
# Assay in all cases: DAPPL (digital affinity profiling via proximity ligation, sequencing); 10 mM Tris-HCl pH 7.5, 50 mM NaCl, 1 mM DTT, 4% glycerol, room temperature, 30 min; GST-TFs on glutathione beads, 16-mer random dsDNA library, 0.1% formaldehyde crosslink after washing; high values mean tight binding
# Settings in all cases: protein: recombinant; tags: N-terminal GST; dsDNA, one strand shown
# FLI1 = target: T1, FLI1 (Homo sapiens, UniProt Q01543 1-452)
# T1 sequence: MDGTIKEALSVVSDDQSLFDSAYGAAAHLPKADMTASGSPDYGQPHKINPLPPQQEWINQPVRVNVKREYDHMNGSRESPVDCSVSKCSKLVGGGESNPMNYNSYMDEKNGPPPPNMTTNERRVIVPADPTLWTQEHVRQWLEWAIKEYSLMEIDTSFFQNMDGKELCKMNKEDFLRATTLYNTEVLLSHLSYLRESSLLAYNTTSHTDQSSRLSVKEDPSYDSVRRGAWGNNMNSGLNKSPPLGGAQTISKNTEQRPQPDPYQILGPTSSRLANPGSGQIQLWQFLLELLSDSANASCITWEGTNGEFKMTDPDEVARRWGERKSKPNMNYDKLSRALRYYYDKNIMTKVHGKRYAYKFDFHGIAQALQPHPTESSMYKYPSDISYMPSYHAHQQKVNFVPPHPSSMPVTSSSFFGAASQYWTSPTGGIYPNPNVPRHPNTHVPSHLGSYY
# Summary of the method: (§1)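 Binding signal is given per hexamer as its read frequency for a factor divided by its frequency in the tag-only sample. GST-fused human transcription factors were expressed in yeast, captured on glutathione beads, barcoded with DNA and pooled with that sample, then incubated with 200 nmole of a 16-mer random double-stranded DNA library in Tris/NaCl/DTT/glycerol buffer for 30 min at room temperature. The pools were then washed, crosslinked, proximity-ligated, amplified by PCR and sequenced on an Illumina NextSeq500.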
# ELK1 = target: T2, ELK1 (Homo sapiens, UniProt P19419 1-428)
# T2 sequence: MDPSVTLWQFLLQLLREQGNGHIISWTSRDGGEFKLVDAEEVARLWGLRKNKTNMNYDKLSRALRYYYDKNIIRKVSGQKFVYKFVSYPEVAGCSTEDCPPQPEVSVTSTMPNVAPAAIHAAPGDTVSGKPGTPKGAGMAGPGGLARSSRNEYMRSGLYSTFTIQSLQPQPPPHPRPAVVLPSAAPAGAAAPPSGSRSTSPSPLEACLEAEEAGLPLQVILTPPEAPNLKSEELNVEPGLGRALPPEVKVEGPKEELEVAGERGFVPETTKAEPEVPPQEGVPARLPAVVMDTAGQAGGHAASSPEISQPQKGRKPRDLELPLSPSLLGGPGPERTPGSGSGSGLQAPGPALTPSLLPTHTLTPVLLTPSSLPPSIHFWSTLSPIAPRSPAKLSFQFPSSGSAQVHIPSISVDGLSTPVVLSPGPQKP
# Summary of the method: as §1
# GABPA = target: T3, GABPA (Homo sapiens, UniProt Q06546 1-454)
# T3 sequence: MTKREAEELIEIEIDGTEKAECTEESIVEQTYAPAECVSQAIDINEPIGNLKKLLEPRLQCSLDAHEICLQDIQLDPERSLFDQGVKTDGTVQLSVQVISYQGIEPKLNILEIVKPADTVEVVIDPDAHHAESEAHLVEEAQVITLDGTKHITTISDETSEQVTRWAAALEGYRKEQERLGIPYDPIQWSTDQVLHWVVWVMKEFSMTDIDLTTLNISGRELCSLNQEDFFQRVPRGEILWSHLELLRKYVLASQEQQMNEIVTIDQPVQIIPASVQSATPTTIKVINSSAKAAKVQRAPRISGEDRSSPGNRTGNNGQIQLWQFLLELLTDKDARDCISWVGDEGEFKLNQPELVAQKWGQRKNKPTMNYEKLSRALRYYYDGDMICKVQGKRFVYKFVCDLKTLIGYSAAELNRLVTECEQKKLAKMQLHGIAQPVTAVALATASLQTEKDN
# Summary of the method: as §1
# ERG = target: T4, ERG (Homo sapiens, UniProt P11308 1-479)
# T4 sequence: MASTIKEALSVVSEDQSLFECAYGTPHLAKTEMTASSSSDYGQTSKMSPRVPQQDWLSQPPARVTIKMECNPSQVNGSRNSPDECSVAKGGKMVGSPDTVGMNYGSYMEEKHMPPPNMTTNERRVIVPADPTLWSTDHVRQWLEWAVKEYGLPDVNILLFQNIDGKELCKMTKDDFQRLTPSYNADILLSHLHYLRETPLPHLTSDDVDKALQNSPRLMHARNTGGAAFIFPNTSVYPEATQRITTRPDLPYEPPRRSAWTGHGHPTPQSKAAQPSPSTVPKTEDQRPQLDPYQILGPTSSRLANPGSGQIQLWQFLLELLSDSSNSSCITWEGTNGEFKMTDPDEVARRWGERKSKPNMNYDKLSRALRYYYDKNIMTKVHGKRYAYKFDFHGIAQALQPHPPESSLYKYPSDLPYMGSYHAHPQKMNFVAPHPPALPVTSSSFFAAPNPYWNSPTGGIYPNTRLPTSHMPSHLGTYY
# Summary of the method: as §1
# ELF1 = ELF1 (Homo sapiens, UniProt P32519 1-619)
# Summary of the method: as §1
# EHF = target: T5, EHF (Homo sapiens, UniProt Q9NZC4 1-300)
# T5 sequence: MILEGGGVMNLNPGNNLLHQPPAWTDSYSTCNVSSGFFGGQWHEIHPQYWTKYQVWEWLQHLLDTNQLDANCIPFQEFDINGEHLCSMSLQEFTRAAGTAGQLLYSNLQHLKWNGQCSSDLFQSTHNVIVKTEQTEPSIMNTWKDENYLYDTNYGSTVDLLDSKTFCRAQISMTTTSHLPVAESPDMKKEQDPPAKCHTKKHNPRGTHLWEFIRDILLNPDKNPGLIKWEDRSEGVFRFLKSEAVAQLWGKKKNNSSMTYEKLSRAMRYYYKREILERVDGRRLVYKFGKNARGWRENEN
# Summary of the method: as §1
# SPIB = SPIB (Homo sapiens, UniProt Q01892 1-262)
# Summary of the method: as §1
# ELK3 = target: T6, ELK3 (Homo sapiens, UniProt P41970 1-407)
# T6 sequence: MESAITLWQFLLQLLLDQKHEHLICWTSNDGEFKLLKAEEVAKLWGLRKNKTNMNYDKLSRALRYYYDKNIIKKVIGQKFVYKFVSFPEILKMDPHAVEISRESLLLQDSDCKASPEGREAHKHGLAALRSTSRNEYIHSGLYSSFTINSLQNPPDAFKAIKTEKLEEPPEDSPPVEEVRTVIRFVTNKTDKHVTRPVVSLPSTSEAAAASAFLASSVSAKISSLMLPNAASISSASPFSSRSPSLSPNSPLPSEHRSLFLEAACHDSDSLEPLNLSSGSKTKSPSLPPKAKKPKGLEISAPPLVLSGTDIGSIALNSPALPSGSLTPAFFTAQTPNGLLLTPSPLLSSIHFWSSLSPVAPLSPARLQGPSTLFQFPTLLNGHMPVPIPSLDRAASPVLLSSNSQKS
# Summary of the method: as §1
# FEV = target: T7, FEV (Homo sapiens, UniProt Q99581 1-238)
# T7 sequence: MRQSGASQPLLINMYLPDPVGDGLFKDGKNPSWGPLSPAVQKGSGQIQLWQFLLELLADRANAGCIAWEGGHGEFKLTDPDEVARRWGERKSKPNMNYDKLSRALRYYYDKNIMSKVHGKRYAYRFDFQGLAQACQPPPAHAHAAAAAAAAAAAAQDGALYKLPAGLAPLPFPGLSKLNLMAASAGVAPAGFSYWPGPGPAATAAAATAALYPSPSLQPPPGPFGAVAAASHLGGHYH
# Summary of the method: as §1
# ETV5 = ETV5 (Homo sapiens, UniProt P41161 1-510)
# Summary of the method: as §1
# SPIC = target: T8, SPIC (Homo sapiens, UniProt Q8N5J4 1-248)
# T8 sequence: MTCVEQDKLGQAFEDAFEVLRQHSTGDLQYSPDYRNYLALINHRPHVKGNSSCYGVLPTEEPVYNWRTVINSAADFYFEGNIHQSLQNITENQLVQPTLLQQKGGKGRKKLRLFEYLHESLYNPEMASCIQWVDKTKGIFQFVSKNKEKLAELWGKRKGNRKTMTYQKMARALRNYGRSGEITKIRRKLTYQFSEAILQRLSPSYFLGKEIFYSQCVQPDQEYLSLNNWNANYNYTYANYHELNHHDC
# Summary of the method: as §1
# ELF4 = ELF4 (Homo sapiens, UniProt Q99607 1-663)
# Summary of the method: as §1
# ETV1 = ETV1 (Homo sapiens, UniProt P50549 1-477)
# Summary of the method: as §1
# ERF = target: T9, ERF (Homo sapiens, UniProt P50548 1-548)
# T9 sequence: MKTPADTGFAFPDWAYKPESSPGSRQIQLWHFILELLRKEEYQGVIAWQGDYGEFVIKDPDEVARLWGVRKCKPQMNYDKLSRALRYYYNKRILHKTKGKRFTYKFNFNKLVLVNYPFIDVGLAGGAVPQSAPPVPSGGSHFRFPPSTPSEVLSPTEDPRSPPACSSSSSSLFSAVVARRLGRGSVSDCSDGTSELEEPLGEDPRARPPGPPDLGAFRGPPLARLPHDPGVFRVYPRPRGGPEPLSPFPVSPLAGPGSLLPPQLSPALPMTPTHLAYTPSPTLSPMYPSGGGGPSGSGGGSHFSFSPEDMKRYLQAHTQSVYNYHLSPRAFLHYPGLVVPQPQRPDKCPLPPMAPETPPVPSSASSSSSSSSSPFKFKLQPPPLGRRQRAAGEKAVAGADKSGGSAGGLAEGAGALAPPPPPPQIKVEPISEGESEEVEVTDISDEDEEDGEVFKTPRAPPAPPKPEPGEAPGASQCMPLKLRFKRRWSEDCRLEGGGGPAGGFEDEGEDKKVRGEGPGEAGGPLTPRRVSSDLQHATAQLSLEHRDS
# Summary of the method: as §1
# ETV3L = target: T10, ETV3L (Homo sapiens, UniProt Q6ZN32 1-361)
# T10 sequence: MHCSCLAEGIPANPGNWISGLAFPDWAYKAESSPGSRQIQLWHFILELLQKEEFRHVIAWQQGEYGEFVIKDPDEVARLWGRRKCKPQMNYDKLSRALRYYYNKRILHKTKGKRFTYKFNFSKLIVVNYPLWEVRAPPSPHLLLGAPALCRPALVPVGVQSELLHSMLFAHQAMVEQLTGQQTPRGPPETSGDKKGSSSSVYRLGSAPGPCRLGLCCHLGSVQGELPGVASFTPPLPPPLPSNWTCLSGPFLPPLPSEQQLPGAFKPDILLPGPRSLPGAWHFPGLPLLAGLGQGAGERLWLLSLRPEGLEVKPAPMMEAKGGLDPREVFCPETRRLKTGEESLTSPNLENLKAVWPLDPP
# Summary of the method: as §1
# ETS2 = target: T11, ETS2 (Homo sapiens, UniProt P15036 1-469)
# T11 sequence: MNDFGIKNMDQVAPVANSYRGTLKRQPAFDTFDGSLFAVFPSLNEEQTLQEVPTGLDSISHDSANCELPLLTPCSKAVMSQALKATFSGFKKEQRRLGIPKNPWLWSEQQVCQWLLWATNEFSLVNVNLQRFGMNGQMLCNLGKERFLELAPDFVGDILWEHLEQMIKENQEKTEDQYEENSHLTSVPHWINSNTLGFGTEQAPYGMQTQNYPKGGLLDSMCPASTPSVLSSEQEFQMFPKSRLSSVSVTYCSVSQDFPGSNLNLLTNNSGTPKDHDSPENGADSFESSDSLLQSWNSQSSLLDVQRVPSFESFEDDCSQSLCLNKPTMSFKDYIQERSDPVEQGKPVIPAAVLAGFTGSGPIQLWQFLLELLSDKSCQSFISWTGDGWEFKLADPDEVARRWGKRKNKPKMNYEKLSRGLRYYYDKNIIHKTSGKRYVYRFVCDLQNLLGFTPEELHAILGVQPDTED
# Summary of the method: as §1
# ELF5 = target: T12, ELF5 (Homo sapiens, UniProt Q9UKW6-2 1-255)
# T12 sequence: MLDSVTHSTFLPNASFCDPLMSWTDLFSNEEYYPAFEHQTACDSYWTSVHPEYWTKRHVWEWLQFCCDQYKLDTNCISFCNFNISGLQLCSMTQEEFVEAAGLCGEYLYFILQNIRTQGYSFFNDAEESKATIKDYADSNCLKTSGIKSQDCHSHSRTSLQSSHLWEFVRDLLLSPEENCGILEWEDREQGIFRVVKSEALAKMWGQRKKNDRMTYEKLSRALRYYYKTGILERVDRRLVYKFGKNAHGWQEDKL
# Summary of the method: as §1
# ETV3 = target: T13, ETV3 (Homo sapiens, UniProt P41162-2 1-143)
# T13 sequence: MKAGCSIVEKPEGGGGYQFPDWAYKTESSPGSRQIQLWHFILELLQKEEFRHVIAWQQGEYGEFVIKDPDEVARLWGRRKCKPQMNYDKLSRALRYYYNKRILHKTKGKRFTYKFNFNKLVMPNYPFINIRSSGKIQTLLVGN
# Summary of the method: as §1
# Sequence of ELF4 (Q99607 whole entry): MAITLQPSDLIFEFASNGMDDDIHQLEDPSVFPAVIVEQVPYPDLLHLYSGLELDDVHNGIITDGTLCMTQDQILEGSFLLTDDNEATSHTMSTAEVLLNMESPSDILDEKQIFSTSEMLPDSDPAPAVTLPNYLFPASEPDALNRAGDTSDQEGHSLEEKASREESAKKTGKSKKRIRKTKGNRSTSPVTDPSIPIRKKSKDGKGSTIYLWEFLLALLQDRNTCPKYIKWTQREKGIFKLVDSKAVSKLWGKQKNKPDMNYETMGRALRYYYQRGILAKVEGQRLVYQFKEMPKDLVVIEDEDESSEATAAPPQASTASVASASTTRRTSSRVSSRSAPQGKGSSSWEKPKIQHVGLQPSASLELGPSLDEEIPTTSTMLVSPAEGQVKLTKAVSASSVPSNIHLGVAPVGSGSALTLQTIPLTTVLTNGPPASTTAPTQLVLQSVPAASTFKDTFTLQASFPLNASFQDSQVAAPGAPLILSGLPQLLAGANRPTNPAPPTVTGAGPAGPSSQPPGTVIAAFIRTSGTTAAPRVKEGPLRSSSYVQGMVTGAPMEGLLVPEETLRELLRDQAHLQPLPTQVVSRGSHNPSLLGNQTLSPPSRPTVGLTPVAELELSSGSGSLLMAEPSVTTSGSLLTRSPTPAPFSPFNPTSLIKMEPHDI
# Sequence of SPIB (Q01892 whole entry): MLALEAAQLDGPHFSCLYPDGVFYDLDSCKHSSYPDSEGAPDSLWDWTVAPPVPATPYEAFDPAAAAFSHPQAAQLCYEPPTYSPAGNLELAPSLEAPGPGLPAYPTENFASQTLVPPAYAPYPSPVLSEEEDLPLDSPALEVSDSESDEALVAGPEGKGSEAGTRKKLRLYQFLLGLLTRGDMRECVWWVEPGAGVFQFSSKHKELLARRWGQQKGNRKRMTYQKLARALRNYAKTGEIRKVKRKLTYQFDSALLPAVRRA
# Sequence of ETV5 (P41161 whole entry): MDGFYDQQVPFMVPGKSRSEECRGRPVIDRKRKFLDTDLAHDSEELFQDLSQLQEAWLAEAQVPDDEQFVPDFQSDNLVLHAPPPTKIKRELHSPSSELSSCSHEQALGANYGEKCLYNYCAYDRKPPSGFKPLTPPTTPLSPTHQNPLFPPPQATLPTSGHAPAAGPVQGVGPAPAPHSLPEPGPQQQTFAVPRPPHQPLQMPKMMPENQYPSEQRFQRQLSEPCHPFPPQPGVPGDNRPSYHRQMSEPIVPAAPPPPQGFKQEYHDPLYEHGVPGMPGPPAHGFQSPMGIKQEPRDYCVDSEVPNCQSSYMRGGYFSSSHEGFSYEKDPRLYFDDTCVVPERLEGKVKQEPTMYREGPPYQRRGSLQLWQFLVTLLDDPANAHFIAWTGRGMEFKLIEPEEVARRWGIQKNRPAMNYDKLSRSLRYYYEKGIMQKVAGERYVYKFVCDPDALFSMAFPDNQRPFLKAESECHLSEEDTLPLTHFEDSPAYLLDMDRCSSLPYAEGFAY
# Sequence of ETV1 (P50549 whole entry): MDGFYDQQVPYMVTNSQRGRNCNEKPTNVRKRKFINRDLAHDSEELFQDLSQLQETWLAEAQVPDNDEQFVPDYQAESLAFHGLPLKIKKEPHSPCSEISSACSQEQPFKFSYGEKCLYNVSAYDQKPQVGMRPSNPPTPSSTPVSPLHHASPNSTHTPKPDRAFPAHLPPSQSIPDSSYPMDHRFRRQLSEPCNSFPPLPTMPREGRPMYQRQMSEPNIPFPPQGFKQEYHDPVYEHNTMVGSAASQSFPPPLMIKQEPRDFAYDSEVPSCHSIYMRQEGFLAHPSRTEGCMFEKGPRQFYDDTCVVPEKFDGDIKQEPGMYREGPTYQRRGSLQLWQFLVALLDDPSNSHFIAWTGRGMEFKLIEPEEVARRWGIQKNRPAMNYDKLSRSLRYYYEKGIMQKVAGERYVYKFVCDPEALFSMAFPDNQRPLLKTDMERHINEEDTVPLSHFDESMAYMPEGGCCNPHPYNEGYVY
# Sequence of ELF1 (P32519 whole entry): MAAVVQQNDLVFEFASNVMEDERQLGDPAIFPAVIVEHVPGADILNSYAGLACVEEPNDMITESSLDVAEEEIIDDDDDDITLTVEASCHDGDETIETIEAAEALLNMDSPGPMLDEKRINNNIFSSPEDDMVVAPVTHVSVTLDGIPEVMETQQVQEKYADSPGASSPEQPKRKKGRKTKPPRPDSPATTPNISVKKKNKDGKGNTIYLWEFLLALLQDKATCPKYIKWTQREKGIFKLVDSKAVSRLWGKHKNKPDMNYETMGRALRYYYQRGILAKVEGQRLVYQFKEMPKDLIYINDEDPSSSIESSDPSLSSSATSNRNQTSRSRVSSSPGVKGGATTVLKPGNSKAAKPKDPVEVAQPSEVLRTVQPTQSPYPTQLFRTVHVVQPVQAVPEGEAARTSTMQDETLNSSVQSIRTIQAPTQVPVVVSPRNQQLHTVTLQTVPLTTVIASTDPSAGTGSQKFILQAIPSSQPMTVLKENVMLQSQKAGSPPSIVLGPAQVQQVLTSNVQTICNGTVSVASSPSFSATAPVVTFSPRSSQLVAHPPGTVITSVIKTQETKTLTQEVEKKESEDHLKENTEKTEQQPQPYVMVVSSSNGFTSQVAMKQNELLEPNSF
sequence,measurement,setting,value
TCAACA,binding signal,FLI1,"1.06 fold enrichment (6-mer frequency, TF over GST control)"
same,binding signal,ELK1,"1.13 fold enrichment (6-mer frequency, TF over GST control)"
same,binding signal,GABPA,"1.11 fold enrichment (6-mer frequency, TF over GST control)"
same,binding signal,ERG,"1.04 fold enrichment (6-mer frequency, TF over GST control)"
same,binding signal,ELF1,"1.03 fold enrichment (6-mer frequency, TF over GST control)"
same,binding signal,EHF,"1.05 fold enrichment (6-mer frequency, TF over GST control)"
same,binding signal,SPIB,"1.01 fold enrichment (6-mer frequency, TF over GST control)"
same,binding signal,ELK3,"1.06 fold enrichment (6-mer frequency, TF over GST control)"
same,binding signal,FEV,"1.05 fold enrichment (6-mer frequency, TF over GST control)"
same,binding signal,ETV5,"1.04 fold enrichment (6-mer frequency, TF over GST control)"
same,binding signal,SPIC,"1.05 fold enrichment (6-mer frequency, TF over GST control)"
same,binding signal,ELF4,"1.07 fold enrichment (6-mer frequency, TF over GST control)"
same,binding signal,ETV1,"1.06 fold enrichment (6-mer frequency, TF over GST control)"
same,binding signal,ERF,"1.03 fold enrichment (6-mer frequency, TF over GST control)"
same,binding signal,ETV3L,"1.09 fold enrichment (6-mer frequency, TF over GST control)"
same,binding signal,ETS2,"1.07 fold enrichment (6-mer frequency, TF over GST control)"
same,binding signal,ELF5,"1 fold enrichment (6-mer frequency, TF over GST control)"
same,binding signal,ETV3,"1.08 fold enrichment (6-mer frequency, TF over GST control)"
